Laboratory results as given in PubChem BioAssay.
Active and inactive are the calls of the source.

biological target: NADPH oxidase 2 (Homo sapiens) (UniProt P04839); test: NOX2-dependent H2O2 signal modulators, primary screen, NOX inhibitor project, cell-based, HEK293-NOX2, PMA-stimulated, Amplex Red fluorescence (AID 1159); settings: 45 min, higher = more signal, called active from +8 up or from −8 down; note: test concentration not given here
Sequence (P04839 whole entry, looked up): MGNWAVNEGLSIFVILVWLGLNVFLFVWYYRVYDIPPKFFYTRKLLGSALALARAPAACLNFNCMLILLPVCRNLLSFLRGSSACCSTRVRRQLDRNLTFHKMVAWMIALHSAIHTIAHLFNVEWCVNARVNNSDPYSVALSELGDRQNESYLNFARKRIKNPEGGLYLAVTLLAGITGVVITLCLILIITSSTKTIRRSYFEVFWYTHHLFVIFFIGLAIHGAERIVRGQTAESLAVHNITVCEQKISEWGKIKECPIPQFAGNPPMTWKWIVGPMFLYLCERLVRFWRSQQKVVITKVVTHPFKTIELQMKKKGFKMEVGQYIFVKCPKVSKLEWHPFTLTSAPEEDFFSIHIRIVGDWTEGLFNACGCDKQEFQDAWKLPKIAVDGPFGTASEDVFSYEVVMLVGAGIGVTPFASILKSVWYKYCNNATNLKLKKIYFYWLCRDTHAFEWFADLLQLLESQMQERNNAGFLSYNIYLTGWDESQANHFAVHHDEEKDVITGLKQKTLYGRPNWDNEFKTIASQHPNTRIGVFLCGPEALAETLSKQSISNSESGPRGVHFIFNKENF

z-score, inactive:
CC(C)C(=C=CC[C@H](O)c1ccc(OCCO)cc1)C[C@H](O)c1cc(Cl)cc(Cl)c1O 0.532
C=C(COC)/C(=C/C[C@@H](OC(=O)c1ccncc1)c1ccc(OCCO)cc1)c1cnc2ccccc2c1 -1.17
CC(C)CN1C(=O)[C@@]2(c3ccc([N+](=O)[O-])cc3)CC(=O)N(CC34CC5CC(CC(C5)C3)C4)[C@@H]2c2ccc(CO)cc21 -0.187
C=C(CCCC)/C(=C/C[C@@H](OC(C)=O)c1ccc(CO)o1)c1cc(C(=O)OC)ccc1OC 0.615
C=C(C(=O)CC[C@H](OC(=O)c1cccnc1)c1ccc(CO)o1)C(C)C 0.637
CCOc1cc(C(O)C2C=CC3C(=O)N(C4CCCCC4)C(=O)C3N2Nc2ccc(OC)cc2)ccc1O (stereo unspecified) -2.2
CN(C)CCCNC(=O)[C@@H]1c2ccccc2C(=O)N(CC23CC4CC(CC(C4)C2)C3)[C@H]1c1ccc(CO)cc1 -2.04
NC(=O)N1C(=O)C2C(C1=O)C1C=C(CCCO)C2C(c2cccs2)N1Cc1cc2c(cc1Br)OCO2 (stereo unspecified) -0.848
[N-]=[N+]=NCc1ccccc1[C@H]1OC(c2ccc(OCCCO)cc2)=N[C@@]1(CCS(=O)(=O)c1ccccc1)C(N)=O 1.39
CC(C)(C)OC(=O)CC[C@]1(C(=O)O)N=C(c2ccc(OCCCO)cc2)O[C@H]1c1ccccc1 0.643
COc1ccc([Si](C)(C)[C@@H]2[C@@H](CCO)O[C@]3(C(=O)N(Cc4cccc(N5C(=O)c6cccc7cccc5c67)c4)c4ccccc43)[C@H]2C)cc1 0.498
